Measured values reported in the supplement of paper PMC6555819.

Legend:
Assay in all cases: PBM binding z-score (relative to random genomic background probes); higher = stronger binding; sequences stand for … in GC…GCGATTGACAGCGTAGAATGAAGG
[1] = system: FXR:RXRa (NR concentration 270 nM, RXRa partner concentration 90 nM)
Procedure, shortened: (§1)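 Antibodies against each partner of ligand-free nuclear receptor dimers (one per run) detected binding on custom Agilent 4×180K protein-binding microarrays after 1 h incubation. The double-stranded probes had 34-nt variable regions carrying direct-repeat seeds, single-nucleotide variants, half-site ablations and random human genomic background sequences. Binding z-scores, from regression-normalized fluorescence, use the random background probes as reference.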

[2] = system: LXRa:RXRa (NR concentration 270 nM, RXRa partner concentration 90 nM)
Procedure, shortened: as §1

[3] = system: LXRa homodimer (NR concentration 270 nM)
Procedure, shortened: as §1

[4] = system: LXRb:RXRa (NR concentration 270 nM, RXRa partner concentration 90 nM)
Procedure, shortened: as §1

[5] = system: LXRb homodimer (NR concentration 270 nM)
Procedure, shortened: as §1

[6] = system: PPARa:RXRa (NR concentration 270 nM, RXRa partner concentration 90 nM)
Procedure, shortened: as §1

[7] = system: PPARg:RXRa (NR concentration 180 nM, RXRa partner concentration 90 nM)
Procedure, shortened: as §1

[8] = system: PPARg:RXRa 270nM:90nM, anti-RXR (NR concentration 270 nM, RXRa partner concentration 90 nM)
Procedure, shortened: as §1

[9] = system: PPARg:RXRa 30nM:10nM, anti-RXR (NR concentration 30 nM, RXRa partner concentration 10 nM)
Procedure, shortened: as §1

[10] = system: PPARg:RXRa 90nM:30nM, anti-RXR (NR concentration 90 nM, RXRa partner concentration 30 nM)
Procedure, shortened: as §1

[11] = system: PPARg:RXRa DBDmut IVT, anti-RXR (DBD mutation: RXRa K156A/R161A, NR concentration 270 nM, RXRa partner concentration 90 nM)
Procedure, shortened: as §1

[12] = system: PPARg:RXRa IVT, anti-PPARg (NR concentration 270 nM, RXRa partner concentration 90 nM)
Procedure, shortened: as §1

[13] = system: PPARg DBDmut:RXRa IVT, anti-PPARg (DBD mutation: PPARg1 K132A/R137A, NR concentration 270 nM, RXRa partner concentration 90 nM)
Procedure, shortened: as §1

[14] = system: PPARg DBDmut IVT, anti-PPARg (DBD mutation: PPARg1 K132A/R137A, NR concentration 270 nM)
Procedure, shortened: as §1

[15] = system: PPARg homodimer (NR concentration 180 nM)
Procedure, shortened: as §1

[16] = system: PXR:RXRa (NR concentration 270 nM, RXRa partner concentration 90 nM)
Procedure, shortened: as §1

[17] = system: PXR homodimer (NR concentration 270 nM)
Procedure, shortened: as §1

[18] = system: RARa:RXR (NR concentration 270 nM, RXRa partner concentration 90 nM)
Procedure, shortened: as §1

[19] = system: RARa homodimer (NR concentration 270 nM)
Procedure, shortened: as §1

[20] = system: RARb:RXRa (NR concentration 270 nM, RXRa partner concentration 90 nM)
Procedure, shortened: as §1

| Sequence | PBM binding z-score [1] | PBM binding z-score [2] | PBM binding z-score [3] | PBM binding z-score [4] | PBM binding z-score [5] | PBM binding z-score [6] | PBM binding z-score [7] | PBM binding z-score [8] | PBM binding z-score [9] | PBM binding z-score [10] | PBM binding z-score [11] | PBM binding z-score [12] | PBM binding z-score [13] | PBM binding z-score [14] | PBM binding z-score [15] | PBM binding z-score [16] | PBM binding z-score [17] | PBM binding z-score [18] | PBM binding z-score [19] | PBM binding z-score [20] |
| --- | --- | --- | --- | --- | --- | --- | --- | --- | --- | --- | --- | --- | --- | --- | --- | --- | --- | --- | --- | --- |
| GATCCAGGGTCAAGGCCAGAGTACGCGTATTGAT | 6.77 | 4.23 | -0.34 | 3.91 | -0.536 | 5.78 | 5.86 | 5.78 | 2.2 | 4.41 | 2.29 | 3.75 | 0.299 | 0.301 | 2.21 | 4.33 | 0.0901 | 5.29 | 0.437 | 4.49 |
| TCTTGTTGATCAGCAGGTTAAGAAAGCTGGCCAA | 0.582 | 0.423 | -0.308 | 0.784 | -0.493 | 0.727 | -0.682 | 1.17 | 2.56 | 1.66 | 1.56 | 0.0637 | -0.302 | -0.327 | -0.0408 | 0.332 | -0.115 | 0.447 | -0.41 | 0.288 |
| TCTTGTAGATCATCAGGAGGTTAAGAAAGATCGA | 0.0818 | 1.07 | -0.0921 | 0.94 | -0.422 | 1.1 | -0.109 | 1.34 | 2.4 | 1.84 | 1.49 | 0.887 | 1.1 | -0.169 | -0.101 | 0.787 | -0.453 | 0.957 | -0.298 | 0.52 |
| AGAACGAGGACAATGAGTTGATAGCACGGGTGGC | -0.125 | -0.562 | -0.33 | -0.706 | -0.434 | -0.365 | 1.06 | -0.0649 | -0.0875 | -0.147 | 1.03 | 0.378 | -0.192 | -0.367 | 0.00958 | 0.277 | 1.99 | -0.176 | 0.102 | 0.775 |
| TGAATGAGGTTATAAGATGAGGGAACGTTGCAAA | 1.51 | 1.28 | -0.0389 | 1.09 | 0.338 | 2.36 | 1.1 | 1.61 | 1.03 | 1.43 | 1.09 | 1.5 | 0.967 | 0.169 | 0.684 | 0.72 | -0.291 | 1.49 | 0.262 | 1.19 |
| ATCGAAAGGTCGAGGCGAGTATAGAGAAAGGGAA | 3.71 | 3.01 | -0.542 | 2.24 | 0.308 | 4.47 | 2.71 | 2.86 | 0.749 | 1.52 | 0.108 | 1.14 | 0.481 | 0.208 | 0.98 | 2.11 | 0.0659 | 2.71 | 0.203 | 3.86 |
| CCTAGCAGGCCAATCAGGGTCACTCAAGGCTTGA | 2.6 | 3.39 | -0.0064 | 3.03 | -0.752 | 3.63 | 0.949 | 1.33 | -0.454 | 0.361 | 1.3 | 1.7 | -0.834 | -1.49 | 0.893 | 4.07 | -0.258 | 3.42 | -0.49 | 2.36 |
| CTACCAAGGTGAACAATGTCGTTGATTACTATTC | 0.559 | 0.263 | 0.0434 | 0.937 | 0.00375 | 1.37 | 0.621 | 0.75 | 0.226 | 0.326 | 2.67 | 2.51 | 0.151 | 0.164 | 0.475 | 0.327 | -0.0411 | 0.755 | 0.471 | 1.67 |
| TAGCCTAGGTCAGTTCGGGCCAGTATACGCTATA | 1.39 | 0.745 | -0.272 | 0.551 | -0.0472 | 1.22 | 0.33 | 0.647 | -0.293 | 0.114 | 0.449 | 1.21 | -0.878 | -1.14 | -0.282 | 1.53 | -0.352 | 0.927 | -0.951 | 2.92 |
| ATCGAAAGGTCGTGAGGTGAGTCTACAGAAAGGC | 4.96 | 3.75 | 0.0112 | 3.17 | 0.35 | 4.99 | 3.79 | 4.19 | 1.17 | 2.92 | 0.266 | 2.6 | 0.998 | 0.581 | 1.51 | 2.97 | -0.0415 | 3.84 | 0.605 | 3.87 |
| ATCCAAAGGTCGACGAGGTGAGTATACACCGTTT | 5.35 | 3.7 | 0.198 | 3.13 | 0.235 | 4.5 | 4.29 | 4.16 | 1.4 | 3.03 | 0.48 | 2.51 | 0.787 | 0.209 | 1.99 | 3.05 | 0.52 | 3.62 | 0.92 | 4.07 |
